# Results reported in PubChem BioAssay AID1508615 (Milbrandt Lab, Department of Genetics, Washington …, 2020).
# Hit rate of the full screen: of about 1,600 compounds, about 20 (1%) were called active. For the sample, actives were picked, then their nearest neighbours and some compounds at random. Unmarked numbers belong to inactive results.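 Rule for the calls: active = ratio of uncleaved NAD to its breakdown product ADP-ribose above 4, meaning the enzyme was inhibited; inactive = the rest.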
# Molecular target: NAD(+) hydrolase SARM1 (Homo sapiens) (UniProt Q6SZW1)
# Assay: SARM1 TIR NADase inhibitors by HPLC, primary screen, cell lysate, HPLC readout (AID 1508615);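 note: substrate NAD at 5 µM with 60 min at 37 °C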
# Details: HEK293T SAM-TIR lysate, at 5 µM, stronger effect = higher value
# Sequence of NAD(+) hydrolase SARM1 (Homo sapiens) (Q6SZW1 whole entry, looked up): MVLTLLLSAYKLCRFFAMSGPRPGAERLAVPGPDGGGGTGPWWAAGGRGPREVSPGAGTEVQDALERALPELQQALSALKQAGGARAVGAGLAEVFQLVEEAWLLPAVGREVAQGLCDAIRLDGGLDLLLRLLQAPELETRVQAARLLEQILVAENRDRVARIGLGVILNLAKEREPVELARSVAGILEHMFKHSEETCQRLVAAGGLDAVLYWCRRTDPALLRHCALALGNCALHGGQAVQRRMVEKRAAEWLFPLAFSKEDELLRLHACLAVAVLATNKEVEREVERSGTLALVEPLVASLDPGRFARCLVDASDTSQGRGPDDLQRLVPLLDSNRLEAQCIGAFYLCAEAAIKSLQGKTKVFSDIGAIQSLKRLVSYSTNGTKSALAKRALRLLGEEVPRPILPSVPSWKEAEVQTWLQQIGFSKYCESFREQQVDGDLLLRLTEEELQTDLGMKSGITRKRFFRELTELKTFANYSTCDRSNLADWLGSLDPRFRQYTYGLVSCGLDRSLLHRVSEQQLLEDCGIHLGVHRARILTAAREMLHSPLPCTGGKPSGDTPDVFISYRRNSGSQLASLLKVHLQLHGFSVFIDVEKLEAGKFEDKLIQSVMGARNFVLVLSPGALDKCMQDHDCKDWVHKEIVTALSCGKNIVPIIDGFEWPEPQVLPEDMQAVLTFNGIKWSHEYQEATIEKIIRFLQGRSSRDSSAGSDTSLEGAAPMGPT
row,SMILES,NAD/ADPR ratio
1,S=c1nc[nH]c2c1cnn2-c1ccccc1,3
2,Clc1nc2nc3n(c2nc1Cl)CCC3,3
3,c1ccc(-c2cn3ccccc3n2)cc1,3
4,Cc1ccc(-c2nc(-c3nccc4ccccc34)oc2-c2ccccc2)cc1,3
5,O=C1C(=Nc2cccc(Cl)c2)CC(c2ccc(Cl)cc2)N1c1cccc(Cl)c1 (stereo unspecified),3
6,Cc1ccc(NC(=S)NC(=O)c2ccccc2)cc1NC(=S)NC(=O)c1ccccc1,3
7,OC(c1cc(-c2ccc(Cl)cc2)nc2ccccc12)C1CCCCN1 (stereo unspecified),3
8,CN(C)C(=S)/N=c1\ssc(=S)n1Cc1ccco1,3
9,CCOc1ccc(NC(=O)c2cc3ccccc3cc2O)cc1,3
10,CN(NC(=O)C(=O)NCc1ccco1)C(=O)NC1CCCCC1,3
11,Cc1ccc2c(c1)sc1nncn12,3
12,CSc1cccc(NC(=O)Nc2nc3c(C)cccc3s2)c1,3
13,Cn1cnc([N+](=O)[O-])c1Sc1nnc(-c2cccnc2)n1C,3
14,Cc1nnc(Cc2ccccc2)c2n[nH]c(C)c12,3
15,COC1CC(C)C(OC)c2cc(O)cc(c2O)NC(=O)/C(C)=C/C=C\C(C)C(OC(N)=O)/C(C)=C\C(C)C1OC (stereo unspecified),3
16,C1=CC2(C=C1)OC21CCC2(C=CC3(C2)OC3C2CCCCC2)CC1 (stereo unspecified),3
17,COC(=O)c1cncc(C)c1,3
18,Clc1ccc(SCNc2ccccc2Cl)cc1,3
19,O=c1cc(CO)[nH]nc1CO,3
20,C(=C\c1ccccn1)/c1ccccn1,3
21,Cc1ccc2c(c1)c1ccc3c(c1n2C)C(=O)C=CC3=O,5.6 (active)
22,Cc1ccc(S(=O)c2ccc([N+](=O)[O-])c3nonc23)cc1 (stereo unspecified),13.2 (active)
23,O=c1cc[nH]c2c(Cl)cccc12,3
24,Cc1cccc(NC(=S)Nc2cccc(C)n2)n1,3

row,SMILES,NAD/ADPR ratio
1,Oc1cc(CNC2CCCCC2)c(O)cc1CNC1CCCCC1,10.8 (active)
2,CC1CCC(C(C)C)C(NC(=O)c2ccncc2)C1 (stereo unspecified),3
3,Cc1ccc(/C=C2\CCOC2=O)cc1,3
4,NC(=O)c1ccccc1NC(=O)c1ccccc1Cl,3
5,COc1cc(/C=N/Nc2nc3c([nH]2)c(=O)n(C)c(=O)n3C)ccc1O,3
6,Cc1cc2nc(-c3ccccn3)c(-c3ccccn3)nc2cc1C,3
7,CCCCCn1cnc2c(=S)nc(N)[nH]c21,3
8,S=C(Sc1ccc(Cl)cc1)Sc1ccc(Cl)cc1,3
9,S=c1cn[nH]c2ccccc12,3
10,NC(=O)CCC(C(=O)O)N1C(=O)C2C3CCC(C3)C2C1=O (stereo unspecified),3
11,CCOC(=O)c1ccc2c(c1)NCc1cccc(OC)c1O2,3
12,CC(=O)c1cc(O)c2ccccc2c1O,10.2 (active)
13,O=C1OCC/C1=C\OCCCO/C=C1\CCOC1=O,3
14,OC(C#Cc1ccccc1)(c1ccccc1)c1ccccc1,3
15,O=C1NC(=O)C2(CCc3ccccc32)N1 (stereo unspecified),3
16,O=C1C=C(c2ccccc2)OC(=O)C1C(=O)c1ccccc1 (stereo unspecified),3
17,O=c1[nH]c(C(F)(F)C(F)(F)C(F)(F)F)no1,3
18,CC1(C)CC2(C)OC2C2(C1)N=NC(=Nc1ccccc1)O2 (stereo unspecified),3
19,Cc1nc2c(O)cccc2cc1CO,3
20,O=C(O)c1ccc(OCCOc2ccccc2)cc1,3
21,CN1C(=O)CC2(C)C1=CCc1scnc12 (stereo unspecified),3
22,O=C(Nc1ccc(Cl)c([N+](=O)[O-])c1)Nc1nc2ccccc2s1,3
23,COc1ccc(N=Cc2c(O)ccc3c2oc2cc(Cl)c(O)c(Cl)c23)cc1,3
24,COc1cccc(/C=C2\CCc3ccccc3C2=O)c1,3

row,SMILES,NAD/ADPR ratio
1,Nc1nc(Cl)cc(Nc2ccccc2Cl)n1,3
2,CCCCOc1ccc(NC(=O)Nc2nnc(C)s2)cc1,3
3,CCOP(=O)(OCC)/C(C#N)=C/c1ccc(-c2ccc(F)cc2F)o1,3
4,NNC(=O)CNC(=O)Nc1n[nH]c(=S)s1,3
5,COc1ccc2nc3cc(Cl)ccc3c(C#N)c2c1,3
6,O=[N+]([O-])c1cccc(/C=C/c2ccccn2)c1,3
7,O=[N+]([O-])c1ccc(Sc2ncccn2)c([N+](=O)[O-])c1,3
8,CCN(CC)CCNC(=O)c1ccc(NCN2C(=O)NC(c3ccccc3)(c3ccccc3)C2=O)cc1,3
9,CCCCCC(=O)N1CCCC1,3
10,Cc1cc(=O)c2cc(C(=O)c3ccccc3)ccc2[nH]1,3
11,CN(C)C(=O)c1cccc(COc2ccc(N3C(N)=NC(N)=NC3(C)C)cc2Cl)c1,3
12,O=c1nccc(SCc2ccc(Cl)cc2Cl)[nH]1,3
13,Cc1ccc(N=Nc2c(N)nn(-c3ccccc3)c2N)cc1,3
14,O=C1c2cccc(Oc3ccccc3)c2C(=O)c2cccc(Oc3ccccc3)c21,3
15,[O-]/[N+](=C\c1ccccc1)CC1(O)CCCCC1,3
16,O=C(OCC1CCC=CO1)C1CCC=CO1 (stereo unspecified),3
17,COc1cc2c(O)cc(C(=O)O)c(-c3cc(OC)c(OC)c(OC)c3)c2cc1OC,3
18,N#Cc1cnn(-c2cccc(Cl)c2)c1-n1cccc1,3
19,CC(C)C(=O)Nc1cccnc1,3
20,Oc1ccccc1-c1nc2c3ccccc3c3ccccc3c2[nH]1,3
21,Cc1oc2c(c(C)nn2-c2ccccc2)c(=O)c1Cl,3
22,Cc1nc2ccc(Cl)cn2c1[N+](=O)[O-],3
23,CC1=C(c2ccccc2)C=NNCC1=O,3
24,Cc1ccc(N=Nc2ccc(C)cc2NC(=O)Nc2ccccc2F)cc1,3

row,SMILES,NAD/ADPR ratio
1,O=C(c1ccccc1)c1ccc(Sc2ccc([N+](=O)[O-])cc2)cc1,3
2,Nc1ccc2c(c1Cl)C(=O)c1ccc(N)c(Cl)c1C2=O,3
3,NC(=O)N/N=C1\CC2CC1C1C=CCC21 (stereo unspecified),3
4,CCOc1nc(OCC)c2cnn(C)c2n1,3
5,Cn1ncc2c(Nc3ccccc3Cl)nc(Cl)nc21,3
6,CN1CN(C)C(c2ccncc2)=C1c1ccncc1,3
7,Nc1ccc(C(=O)Oc2ccc([N+](=O)[O-])cc2)cc1,3
8,CS/C(=C\c1ccc(C(=O)c2ccc(C)cc2)n1C)S(C)=O (stereo unspecified),3
9,CC(C)(NC(=O)c1cc(Cl)c2ccccc2c1O)C(=O)O,3
10,Nc1nc(N)nc(C2C=CCCC2)n1 (stereo unspecified),3
11,CCOC(=O)/C(C#N)=C1\SS/C(=C(/C#N)C(=O)OCC)S1,7.9 (active)
12,Cc1[nH]c(=S)[nH]c(=O)c1CCC1OCCO1,3
13,CC1(CN2CCCC2)CCC(NC(=O)C(c2ccccc2)c2ccccc2)C(C)(C)O1 (stereo unspecified),3
14,O=C(O)c1ccc(NCc2nc3ccccc3[nH]2)cc1,3
15,CCOC(=O)c1ccc(NC(=O)Oc2cc(C)c(Cl)cc2C(C)C)cc1,3
16,Nc1nc(=S)c2ncn(C3CCCC3)c2[nH]1,3
17,COc1cc(CCC(=O)O)on1,3
18,CN(C)c1nc(=Nc2cccc(Cl)c2)ss1,11.3 (active)
19,Cn1c(=O)c2[nH]c(COc3ccc(C(C)(C)C)cc3)nc2n(C)c1=O,3
20,Cc1cc(O)c(-c2cc(O)c(C)cc2O)cc1O,5.8 (active)
21,CCN1CCC(Nc2ccnc3cc(Cl)ccc23)CC1,3
22,Cc1nc(-c2ccccc2)c(Cc2ccccc2O)c(=O)[nH]1,3
23,Cc1nc(N)nc(Nc2ccc(C#N)cc2)c1Br,3
24,O=[N+]([O-])c1ccc(/C=C/c2ccncc2)cc1,3

row,SMILES,NAD/ADPR ratio
1,COc1cc(-c2ccc(NC(=O)NC3CC3)c(OC)c2)ccc1NC(=O)NC1CC1,3
2,O=[N+]([O-])c1cc2cccnc2c2ncccc12,3
3,O=C(Oc1ccc[nH]c1=O)c1cccc(Cl)c1,3
4,c1cncc(-c2nc3ccccc3s2)c1,3
5,Cc1cc(=O)n2c3c(c4c(cc13)c(CN(C)C)cc(=O)n4C)OC2,3
6,CSC1=NC=C(C#N)C2=NC(c3ccc(Cl)cc3)NN12 (stereo unspecified),3
7,Cc1cnc2cc(Cl)ccc2c1SCC(=O)O,3
8,CCOC(=O)/C(C#N)=C/c1c[nH]c2ccccc12,3
9,S=C1N(c2ccccc2)CN(C2CCCCC2)CN1c1ccccc1,3
10,Cc1ccc(S(=O)(=O)N(C)C)cc1[N+](=O)[O-],3
11,N#CN=C(N)c1ccccc1,3
12,COC(=O)C1(C(=O)OC)C2C(=O)C3C(C21)C3(C(=O)OC(C)(C)C)C(=O)OC(C)(C)C (stereo unspecified),3
13,O=c1oc(-c2ccccc2)c(-c2ccccc2)c2ccccc12,3
14,Cc1cc(NC(=O)c2ccccc2)nc(C)n1,3
15,CCOC(=O)Cc1c[nH]c(=S)[nH]c1=O,3
16,O=C1NC(=O)N2CCSC2(Cc2ccccc2)N1 (stereo unspecified),3
17,Cn1c(=O)c2[nH]c(CCCc3ccc([N+](=O)[O-])cc3)nc2n(C)c1=O,3
18,CC(O)c1nc2c(c(=O)n(C)c(=O)n2C)n1C (stereo unspecified),3
19,CC(C)(C)NC1=NCCNC(c2ccccc2)=C1,3
20,O=C(O)CCC(=O)OCCN(Cc1ccc(Oc2ccc([N+](=O)[O-])cc2)cc1)C(=O)C(Cl)Cl,3
